Measurements: paper PMC4336329 (PLoS ONE, 2015)
Among all 310,000 compounds or so, about 14,000 (4.5%) showed an effect of 50% or more. Effects have a minus sign here. The sample holds strong results, similar compounds and a random draw of the others, so the mix is not that of the screen.

Each molecule was assayed against human ether-à-go-go-related gene (hERG) potassium channel (human, UniProt Q12809) (assay: primary screen, population patch clamp on CHO cells stably expressing hERG; higher = less effect of the substance).
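Also: peak tail current of the secondary pulse compared with the same well before compound.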

Sequence of human ether-à-go-go-related gene (hERG) potassium channel (Q12809 whole entry, looked up): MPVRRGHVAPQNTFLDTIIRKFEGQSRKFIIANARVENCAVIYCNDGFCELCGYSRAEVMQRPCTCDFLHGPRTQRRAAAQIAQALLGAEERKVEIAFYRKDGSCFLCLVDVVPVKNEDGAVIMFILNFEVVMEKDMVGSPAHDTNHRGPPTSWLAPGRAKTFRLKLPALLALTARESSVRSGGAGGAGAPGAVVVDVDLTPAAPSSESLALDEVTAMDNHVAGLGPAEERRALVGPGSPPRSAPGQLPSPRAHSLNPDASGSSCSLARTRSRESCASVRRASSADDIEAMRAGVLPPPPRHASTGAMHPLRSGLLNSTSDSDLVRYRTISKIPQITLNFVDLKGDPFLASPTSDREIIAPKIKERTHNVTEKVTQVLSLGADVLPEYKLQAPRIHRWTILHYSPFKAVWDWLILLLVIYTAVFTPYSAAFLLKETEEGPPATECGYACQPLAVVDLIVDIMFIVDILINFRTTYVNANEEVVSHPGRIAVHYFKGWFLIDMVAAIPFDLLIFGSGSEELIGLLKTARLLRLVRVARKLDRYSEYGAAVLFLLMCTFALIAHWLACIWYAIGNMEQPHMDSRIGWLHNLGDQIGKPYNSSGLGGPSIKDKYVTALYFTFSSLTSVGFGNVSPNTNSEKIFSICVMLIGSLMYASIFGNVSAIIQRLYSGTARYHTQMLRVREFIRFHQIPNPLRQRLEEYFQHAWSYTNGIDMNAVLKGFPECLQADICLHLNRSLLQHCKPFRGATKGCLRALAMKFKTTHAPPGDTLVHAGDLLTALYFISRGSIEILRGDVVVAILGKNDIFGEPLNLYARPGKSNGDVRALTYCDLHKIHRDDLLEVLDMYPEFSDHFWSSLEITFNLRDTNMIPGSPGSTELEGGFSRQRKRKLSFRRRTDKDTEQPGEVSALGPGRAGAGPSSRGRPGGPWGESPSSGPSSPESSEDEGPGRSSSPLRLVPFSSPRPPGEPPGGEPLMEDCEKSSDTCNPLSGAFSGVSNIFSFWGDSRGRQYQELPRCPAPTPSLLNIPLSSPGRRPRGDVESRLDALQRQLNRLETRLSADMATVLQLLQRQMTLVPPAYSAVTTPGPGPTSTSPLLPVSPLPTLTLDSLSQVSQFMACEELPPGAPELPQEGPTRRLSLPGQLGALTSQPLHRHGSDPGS

Point of comparison: `COc1ccc(Cl)cc1Nc1nc(NCCO)nc(N2CCCCC2)n1`, “hERG current change (%, negative = inhibition) at 10uM” value -3.45%. Against it:
- Cn1cc(S(=O)(=O)N2CCCC2)cc1C(=O)NCc1ccc(Cl)cc1 — higher, 2.02%
- COc1ccc(CCNC(=O)Cn2cnc3c(cnn3-c3ccccc3Cl)c2=O)cc1OC — higher, -1.24%
- COc1ccc2nc(NC(C)=O)sc2c1 — lower, -4.83%
- Cc1ccc(OCC(=O)N/N=C/C=C/c2ccco2)cc1 — lower, -45.9%
- CC(Oc1ccc(Cl)cc1)c1ccnn1S(=O)(=O)c1ccccc1 (stereo not shown) — higher, 5.02%
- CCN(CC)C(=O)c1ccc2c(=O)n(CCOC)c(=S)[nH]c2c1 — lower, -7.02%
- COCCNc1c2c(nc3c(-c4ccccc4)c(C)nn13)CCC2 — higher, 2.2%
- Cc1nn2c(NCC(C)C)c3c(nc2c1-c1ccccc1)CCC3 — higher, 4.8%
- Cc1nn2c(NCCN(C)C)c3c(nc2c1-c1ccccc1)CCC3 — lower, -26.7%
- COCCNc1c2c(nc3c(-c4ccccc4)c(C)nn13)CCCC2 — higher, -1.34%
- Cc1nn2c(NCCOCCO)c3c(nc2c1-c1ccccc1)CCC3 — lower, -50.2%
- Cc1nn2c(NCCOCCO)c3c(nc2c1-c1ccccc1)CCCC3 — lower, -74.2%
- Cc1nn2c(NCc3cccnc3)c3c(nc2c1-c1ccccc1)CCC3 — lower, -34.2%
- CCCCNc1c2c(nc3c(-c4ccccc4)c(C)nn13)CCC2 — lower, -3.59%
- Cc1nn2c(NCCCN(C)C)c3c(nc2c1-c1ccccc1)CCCC3 — lower, -32.2%
- Cc1nn2c(NCCCN(C)C)c3c(nc2c1-c1ccccc1)CCC3 — lower, -59.4%
- Cc1nn2c(NCc3ccccn3)c3c(nc2c1-c1ccccc1)CCC3 — lower, -51%
- Cc1nn2c(Nc3ccccc3)c3c(nc2c1-c1ccccc1)CCC3 — higher, 14.1%
- Cc1ccc(-c2csc(NC(=O)C3=NN(c4ccccc4)C(=O)CC3)n2)cc1 — higher, 3.35%
- CCCN1CCN(C(c2cc3cc(OCC)ccc3[nH]c2=O)c2nnnn2C2CCCCC2)CC1 (stereo not shown) — lower, -46.4%
- Cc1ccc(C(C(=O)NC2CCCCC2)N(C(=O)c2csnn2)C2CC2)cc1 (stereo not shown) — lower, -9.75%
- COc1ccc(C(CC(=O)N2CCOCC2)c2c(OC)cc(OC)c3ccc(=O)oc23)cc1 (stereo not shown) — lower, -3.96%
- Cn1c2ccccc2c2c(C(=O)NCC3CCCO3)cn(C3CCCC3)c(=O)c21 (stereo not shown) — higher, -0.664%
- CNC.Cc1cccn2c(NCC3CCCO3)c(C(C)C)nc12.Cl (stereo not shown) — lower, -12.7%
- Cc1c(C(C)O)nnn1-c1nonc1N (stereo not shown) — higher, -2.42%
- CN=C(Nc1cccnc1)c1ccccc1 — higher, 15.6%
- CCOc1ccc(-n2c(=O)c3c4c(sc3n(CC(=O)NCCCOC)c2=O)CCCCC4)cc1 — higher, -1.22%
- CN(C)CCCNc1c2c(nc3cc(-c4cccc(F)c4)nn13)CCC2 — lower, -69.1%
- Cc1nn2c(NCCN(C)C)c3c(nc2c1-c1ccccc1)CCCC3 — lower, -41.4%
- Cc1nn2c(N3CCOCC3)c3c(nc2c1-c1ccccc1)CCCC3 — lower, -14.8%
- Cc1nn2c(NCCN3CCOCC3)c3c(nc2c1-c1ccccc1)CCCC3 — lower, -76.5%
- Fc1cccc(-c2cc3nc4c(c(NCc5ccco5)n3n2)CCCC4)c1 — lower, -33.2%
- CN(C)CCCNc1cc(-c2ccccc2)nc2cc(-c3cccc(F)c3)nn12 — lower, -15.9%
- CCn1cc(Br)c(C(=O)Nc2ccc(Cl)cc2Cl)n1 — higher, 7.24%
- Cc1ccc(S(=O)(=O)N(Cc2ccc(Cl)cc2)c2ccccc2C(=O)O)cc1 — higher, 12.3%
- COc1ccccc1NS(=O)(=O)c1cc2c(cc1C)NC(=O)CO2 — lower, -7.43%
- CCOc1ccc(/C=C2/Sc3ccc(C(=O)N4CCN(C(=O)c5ccco5)CC4)cc3N(C)C2=O)cc1OC — lower, -53.9%
- Cc1cccc(/C=C2\Sc3ccc(C(=O)N4CCOCC4)cc3N(C)C2=O)c1 — lower, -40.7%
- COc1ccc(/C=C2\Sc3ccc(C(=O)N4CCOCC4)cc3N(C)C2=O)cc1 — lower, -15.3%
- CCOc1ccc(/C=C2/Sc3ccc(C(=O)N4CCOCC4)cc3N(C)C2=O)cc1OC — lower, -18.5%
- Cc1cccc(/C=C2\Sc3ccc(C(=O)N4CCCCC4)cc3N(C)C2=O)c1 — higher, 12.1%
- CN1C(=O)/C(=C/c2cccc(Cl)c2)Sc2ccc(C(=O)N3CCCC3)cc21 — lower, -49.7%
- CCOC(=O)N1CCN(C(=O)c2ccc3c(c2)N(C)C(=O)/C(=C\c2ccc(OCC)c(OC)c2)S3)CC1 — lower, -32.5%
- CN1C(=O)/C(=C/c2cccc(Cl)c2)Sc2ccc(C(=O)N3CCOCC3)cc21 — lower, -50.3%
- CN1CCN(C(=O)c2ccc3c(c2)N(C)C(=O)/C(=C/c2cccc(Cl)c2)S3)CC1 — lower, -55.1%
- COc1ccc(C(C(=O)NC(C)(C)C)N(Cc2cccnc2)C(=O)CCC(=O)Nc2cc(C)on2)cc1 (stereo not shown) — higher, 10.9%
- COc1cc(-c2csc(C)n2)ccc1O — higher, 8.67%
- CN(C)C=O.COc1ccccc1NC(=O)C1=C(C)NC(=O)NC1c1ccccc1[N+](=O)[O-] (stereo not shown) — higher, 7.42%
- COc1cccc(N2CCN(C(=O)C3CCCN(S(=O)(=O)c4cnc[nH]4)C3)CC2)c1 (stereo not shown) — higher, 17.4%
- O=C(NCc1ccc2c(c1)OCO2)c1ccncc1 — lower, -12.6%
- Cc1ccc(NCC(=O)Nc2cccc(F)c2)cc1S(=O)(=O)N1CCCCCC1 — lower, -22.6%
- COC(=O)c1ccccc1NC(=O)N1CSC[C@H]1C(=O)OC — higher, 15.8%
- CCCCN(CCCC)CC(O)COc1ccccc1C(=O)Nc1ccccc1 (stereo not shown) — lower, -98.7%
- Cc1cc(C)n(CC(O)COc2ccccc2C(=O)Nc2ccccc2)n1 (stereo not shown) — lower, -26.1%
- CCOc1ccccc1C(=O)Nc1ccc(NC(=O)c2ccccc2)cc1 — higher, 12.7%
- CCCCN(CCCC)CC(O)COc1ccccc1Br.Cl (stereo not shown) — lower, -40.6%
- CC1(C)NC(=O)N(CC(O)COc2ccccc2C(=O)Nc2ccccc2)C1=O (stereo not shown) — lower, -6.2%
- CCCN(CCC)CC(O)COc1ccccc1C(=O)Nc1ccccc1.Cl (stereo not shown) — lower, -68.2%
- CSc1ccc(/C=N/NC(=O)c2sccc2C)cc1 — higher, 15.4%
- CCCCC(=O)NC(c1ccc(OC)c(OC)c1)c1c(O)ccc2ccccc12 (stereo not shown) — lower, -13.7%
- O=C1C(Cl)=C(N2CCOCC2)C(=O)N1c1ccccc1F — higher, 20.3%
- O=C(Nc1ccc(Cl)c([N+](=O)[O-])c1)c1cnccn1 — lower, -10.4%
- Cc1ccc(/C=N/NC(=O)COc2ccccc2-c2ccccc2)cc1 — lower, -3.49%
- CC(=O)c1ccc(N2CCN(C(=O)CN3C(=O)NC4(CCCCC4)C3=O)CC2)c(F)c1 — higher, 0.416%
- COc1cc(C(=O)N2CCN(c3ccccc3O)CC2)ccc1OCC(=O)N1CCOCC1 — higher, 3.06%
- COc1cc(C(=O)N2CCN(c3ccccc3Cl)CC2)ccc1OCC(=O)N1CCOCC1 — lower, -28.6%
- CCc1ccc(OCC(=O)N2CCN(c3ccccc3F)CC2)cc1 — higher, 20.2%
- COc1ccc(S(=O)(=O)Nc2ccccc2C(=O)Nc2nc(-c3ccc(F)cc3)cs2)cc1OC — lower, -51.7%
- Cc1ccc(S(=O)(=O)Nc2ccccc2C(=O)Nc2nc(-c3ccc(F)cc3)cs2)cc1 — higher, 9.22%
- CCC(=O)c1ccc(N2CCN(C(=O)COc3ccccc3F)CC2)c(F)c1 — lower, -50.9%
- CC(=O)c1ccc(N2CCN(C(=O)COc3ccc(F)cc3)CC2)c(F)c1 — lower, -71.5%
- COc1ccc(-c2csc(NC(=O)c3ccccc3NS(=O)(=O)c3ccc(F)c(F)c3)n2)cc1 — higher, 19.3%
- CC(=O)c1ccc(N2CCN(C(=O)COc3ccccc3F)CC2)c(F)c1 — lower, -39.7%
- COc1cc(C(=O)N2CCN(c3ccccc3F)CC2)ccc1OCC(=O)N1CCOCC1 — lower, -60.9%
- CCC(=O)c1ccc(N2CCCCCC2)c(F)c1 — higher, 4.04%
- CC(=O)c1cccc(NC(=O)NCc2ccco2)c1 — higher, -2.14%
- CCN(CC)S(=O)(=O)c1ccc(C)c(NC(=S)N2CCN(C/C=C/c3ccccc3)CC2)c1 — higher, -2.74%
- CCOc1ccc(NS(=O)(=O)c2ccc(NC(=S)NC(=O)CC(C)C)cc2)cc1 — higher, 8.92%
- O=C(CSC(=S)N1CCCC1)N1CCN(S(=O)(=O)c2cccc([N+](=O)[O-])c2)CC1 — higher, 5.69%
- COc1ccc(/C=N/NC(=O)CC(=O)NCc2cccnc2)c(OC)c1 — higher, 4.71%
- CCC(CC)C(=O)c1c[nH]c(C(=O)NCc2cccnc2)c1 — higher, 18.6%
- CC(C)(C)c1ccc(-c2nnc(SCC(=O)c3ccc4c(c3)OCCO4)o2)cc1 — higher, 12.3%
- Cc1ccc(S(=O)(=O)N(C)CCCC(=O)NC(C)(C)C)cc1 — higher, 13.3%
- CO/N=C/c1cn(-c2ccc(Cl)cc2)nn1 — higher, -2.53%
- CCC(=O)c1ccc(N2CCCC2)c(F)c1 — higher, 6.95%
- CC(=O)c1cc(F)c(N2CCN(C(=O)COc3ccc(F)cc3)CC2)cc1C — lower, -76.3%
- CCCCCC(=O)N1CCN(c2ccc(C(C)=O)cc2F)CC1 — lower, -60.9%
- CC(=O)c1cc(F)c(N2CCN(C(=O)COc3ccccc3F)CC2)cc1C — lower, -7.84%
- CC(=O)c1ccc(N2CCN(C(=O)Cc3ccccc3)CC2)c(F)c1 — lower, -9.6%
- COc1cc(C(=O)Nc2nc(-c3ccc(C)cc3)cs2)ccc1OCC(=O)N1CCOCC1 — lower, -18.9%
- COc1ccc(-c2csc(NC(=O)c3ccc(OCC(=O)N4CCOCC4)c(OC)c3)n2)cc1 — lower, -48%
- CC(=O)c1ccc(N2CCCC2)c(F)c1 — higher, 1.88%
- CCOC(=O)N1CCN(c2cc(C)c(C(C)=O)cc2F)CC1 — higher, 2.71%
- CCOC(=O)N1CCN(c2ccc(C(=O)CC)cc2F)CC1 — lower, -9.37%
- CCC(=O)c1ccc(N2CCN(C(=O)COc3ccc(F)cc3)CC2)c(F)c1 — lower, -73.4%
- COc1cc(C(=O)Nc2nc(-c3ccc(F)cc3)cs2)ccc1OCC(=O)N1CCOCC1 — lower, -53.3%
